Screening data: PubChem BioAssay, National Center for Advancing Translational Sciences (NCATS)
PNC assembly inh = blocks assembly of the perinucleolar compartment; PC3M PTB-GFP, PNC prevalence imaging, 16 h; hits give low values; activity change (PNC), negative = inhibition, % at 10 µM; hit rate 3.1% among 140,000;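 active = readout at or below -70, meaning at least 70% loss of cells showing the perinucleolar compartment, a nuclear body marking cancer cells; inconclusive = readout between -30 and a set limit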;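 also: plate controls were DMSO wells for no effect and camptothecin positive control wells for full effect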
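Compounds are pinned in duplicate onto adhered PC3M cells stably expressing GFP-tagged PTB and incubated 16 h at 37 C. Cells are then fixed, nuclei stained with Hoechst, and PNC-positive cells counted.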
HPGD block = blocks human HPGD enzyme activity. P15428. Potency, µM, without a hit: at the top dose activity change, negative = inhibition, most hits filed as inhibitors. hit rate 4.3% among 150,000. purified HPGD, NADH fluorescence kinetic, PGE2 substrate; also: potency is read from the fitted curve at half-maximal effect
Target sequence (P15428 whole entry, looked up): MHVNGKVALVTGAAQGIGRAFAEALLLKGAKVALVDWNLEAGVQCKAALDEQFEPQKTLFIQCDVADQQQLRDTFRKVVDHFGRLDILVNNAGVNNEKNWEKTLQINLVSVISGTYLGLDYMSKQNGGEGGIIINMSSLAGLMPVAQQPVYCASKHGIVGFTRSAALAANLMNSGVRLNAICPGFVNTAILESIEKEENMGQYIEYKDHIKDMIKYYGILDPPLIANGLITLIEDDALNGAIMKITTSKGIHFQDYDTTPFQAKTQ
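20 nM HPGD preincubated 15 min at room temperature with compound in 50 mM Tris-HCl pH 8, 0.01% Tween 20. Started with 1 mM NAD+ and 30 uM prostaglandin E2; NADH fluorescence (360/450 nm) read 5 times over 30-s intervals, last minus first.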
ALDH1A1 inh = blocks purified human ALDH1A1 activity | P00352 | Purified ALDH1A1, NADH fluorescence, propionaldehyde substrate | Potency, µM (top dose mostly 75.3 µM), without a hit: top-dose activity, negative = inhibition, usual class: inhibitors | hit rate 7.3% among 220,000 | AID 1030;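 also: potency is read from the fitted curve at half-maximal effect; plate controls were no enzyme wells and a reference inhibitor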
Numbers without * were called inactive; ? = inconclusive; / = no result shown; [ ] = remark or other dose. Shown are actives, neighbours in structure and some others; about 11% of the full set was active somewhere. Unless noted, calls follow the shape of the dose curve; as a rule, active = well fitted inhibition curve with a large enough effect (not every such curve was filed as active); inconclusive = small, poorly fitted or top-dose-only effect, or another doubt; inactive = no such curve, though single readings can be large or run the other way. Unless noted, % is scaled to controls: 0 for no effect and ±100 for the full control effect.

SMILES	PNC assembly inh	HPGD block	ALDH1A1 inh
O=C(/C=C/c1ccc(Cl)cc1)N1CCN(c2ccc([N+](=O)[O-])c(N3CCOCC3)c2)CC1	56.0	-26.7%	?
O=C(OCn1nnc2ccccc2c1=O)C1COc2ccccc2O1 (stereo not drawn)	?	-21.1%	-7.3%
O=C(Nc1ccc2cn[nH]c2c1)c1ccccc1F	?	?	7.0%
COc1ccc(N(C(=O)c2ccco2)S(=O)(=O)c2cccs2)cc1	?	-14.6%	?
CCN(CC)c1ccc(N=Cc2c(C)[nH]c3ccccc23)cc1	?	?	0.447µM*
COC(=O)CSc1nc2cc(C)cc(C)c2cc1C#N	21.4	-3.9%	2.3%
N#Cc1cc(-c2ccccc2)nc(Oc2ccccc2)n1	-24.3	?	-2.4%
CS(=O)(=O)N(CC(=O)NCc1ccccc1)Cc1ccc(Cl)cc1	10.1	-2.1%	8.3%
Cc1ccc(S(=O)(=O)NC(=O)c2cc(C)n(C3CC3)c2C)cc1	/	/	13.2%
O=C(C[n+]1ccccc1)Nc1c(Cl)cc(Cl)cc1Cl	/	/	7.94µM*
CSc1ccccc1NC(=S)Nc1ccc(S(N)(=O)=O)cc1	/	/	-11.1%
O=C1Nc2ccccc2S/C1=C/NCc1ccccc1Cl	/	/	4.47µM*
CC(C)CCNC(=O)c1ccc2c(c1)ncn2C1CCCCC1	?	?	-10.0%
CN(CCc1ccccn1)C(=O)c1nn2c(C(F)(F)F)cc(-c3ccco3)nc2c1Cl	14.1	-19.1%	25.1µM*
COc1cc2c(cc1OC)CN(C(=O)CSc1nc(C)cc(C)c1C#N)CC2	96.2	-22.7%	?
CCCCc1nnc(NC(=O)CSc2nc(=O)cc(N)n2-c2cccc(C)c2)s1	-81.3*	-9.7%	-2.0%
O=C(CN1C(=O)S/C(=C\C=C\c2ccccc2)C1=O)Nc1cccc(O)c1	-18.2	-23.0%	31.6µM*
O=C(Nc1ccccc1C(F)(F)F)C1CC(=O)N(c2ccccc2F)C1 (stereo not drawn)	-80.8*	-6.0%	?
CCOc1cc(C2NC(=O)NC(O)(C(F)(F)F)C2C(=O)c2ccccc2)ccc1OC (stereo not drawn)	-14.2	2.6%	?
O=C(c1ccc(Cl)cc1)c1oc2ccccc2c1CS(=O)(=O)c1ccccc1	?	-16.0%	?
O=C1[C@H]2[C@H]3[C@H](O)[C@H](O)C/C(=N/OC[C@@H](O)COCc4ccco4)[C@H]3CC[C@@H]2C(=O)N1Cc1ccccc1	/	/	0.8%[13.5 µM]
CSc1nsc(/C=C/Nc2ccc(C(=O)O)cc2)c1C#N	/	/	10µM*
O=C(c1cc(C(F)(F)F)cc(C(F)(F)F)c1)N1CCC[C@@]2(CCN(Cc3ccccc3)C2)C1	/	-6.3%	1.8%
CCOC(=O)N1CCN(C(=O)C2CCN(CC3CCCCC3)CC2)CC1	-113.8*	0.6%	4.5%
C#Cc1ccc([C@H]2C=C(C(=O)N3CCOCC3)O[C@@H](OCc3ccc(CO)cc3)C2)cc1	/	/	-14.1%
SMILES	PNC assembly inh	HPGD block	ALDH1A1 inh
COc1ccc(C2/C(=C(/O)c3ccccc3)C(=O)C(=O)N2CC(C)O)c(OC)c1 (stereo not drawn)	58.1	-8.9%	?
CCS(=O)(=O)N1Cc2ccccc2CC1C(=O)OCC(=O)Nc1ccc(C)cc1 (stereo not drawn)	60.1	-12.6%	?
O=C(NC1CS(=O)(=O)CC1NCc1ccco1)c1ccccc1 (stereo not drawn)	-96.0*	-10.2%	7.6%
COc1ccc(-n2nnnc2SCC(=O)NCc2ccco2)cc1OC	25.4	-18.1%	-0.4%
COc1cc(/C=C2/C(=N)N3OC(C)=CC3=NC2=O)ccc1OC(=O)c1ccco1	/	/	5.62µM*
Nc1ccc(N2CCCCC2)c2nonc12	/	/	7.94µM*
COc1ccc(CNC(=S)N/N=C/c2ccc(OC)c(OC)c2)cc1	40.5	22.4µM*	?
CCOc1ccc(NS(=O)(=O)CC23CCC(CC2=O)C3(C)C)cc1 (stereo not drawn)	-14.3	-5.0%	4.9%
CCOc1ccc(C(NC(=O)/C=C/c2ccco2)c2ccc(OC)c(OC)c2)cc1 (stereo not drawn)	-19.6	-26.8%	?
Cc1ccc(C(NC(=O)N2CCOCC2)C(Cl)(Cl)Cl)cc1F (stereo not drawn)	?	-0.9%	4.7%
CCOC(=O)C1=C(C)OC(N)=C(C#N)C1c1ccc(OC)c(C)c1OC (stereo not drawn)	?	-5.2%	-8.2%
CCOC(=O)c1sc(C)c2c1NC(c1ccc(Cl)cc1)NC2=O (stereo not drawn)	?	?	2.7%
CN(Cc1ccccc1NCC(=O)Nc1ccccc1C#N)C1CCCCC1	/	/	-4.6%
N[C@](CC1c2ccccc2Oc2ccccc21)(C(=O)O)[C@@H]1C[C@@H]1C(=O)O	/	-15.4%	1.4%
CCn1nnnc1-c1ccc(OC)c(S(=O)(=O)NCCc2ccccc2)c1	6.0	-11.1%	?
Cn1c(SCC(=O)NCc2ccc(F)cc2)nc2c([nH]c3ccccc32)c1=O	/	/	-2.4%
C/C(=N\Nc1cc(C)nc(-c2ccccc2O)n1)c1ccccc1	/	/	1.8%
COc1ccc(Nc2nc(NCc3ccco3)nc(N/N=C/c3ccc(O)cc3)n2)cc1	81.7	?	3.8%
CCc1ccc(C(=O)CSc2nc3cc(S(=O)(=O)N4CCOCC4)ccc3n2CC)cc1	?	-23.4%	28.2µM*
O=S(=O)(c1ccc2c(c1)OCCO2)N1CCN(c2cccc(Cl)c2)CC1	-26.9	-12.7%	?
